About 2,000 (36%) of roughly 5,500 compounds were called active. Roughly 18% stayed inconclusive and do not appear here. Cut-off read from the data, not from the text of the source: active = normalized growth mostly below about 0.91 (no sharp cut-off); inconclusive = no clear call, values can overlap the other calls; inactive = mostly above about 0.92. The list shows a part of the results.
Experiment: chemical genetic growth profiling, strain panel (AID 1159580);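 note: tested at 20 µM; growth read once vehicle control cultures reached saturation at 30 °C; 1 = growth at the plate median or of vehicle wells; lower values mean less growth of the strain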
Settings: S. cerevisiae deletion strains, growth OD

Measured: normalized growth

COc1ccc2c(c1OC)C(=O)O[C@@H]2[C@H]1c2c(cc3c(c2OC)OCO3)CCN1C
inactive: locus YAL040C, strain CLN3, hits give low values 0.984 | locus YCL061C, strain MRC1 (second series), hits give low values 1 | locus YDR150W, strain NUM1, hits give low values 1 | locus YDR363W, strain ESC2, hits give low values 0.998 | locus YER002W, strain NOP16, hits give low values 0.985 | locus YGR229C, strain SMI1, hits give low values 0.998 | locus YJR075W, strain HOC1, hits give low values 1 | locus YMR307W, strain GAS1, hits give low values 0.991 | locus YNL153C, strain GIM3, hits give low values 1.01 | locus YNL175C, strain NOP13, hits give low values 1 | locus YNL197C, strain WHI3, hits give low values 1.01 | locus YNL224C, strain SQS1, hits give low values 1 | locus YNL322C, strain KRE1, hits give low values 0.994 | locus YOR083W, strain WHI5 (second series), hits give low values 1.01 | locus YPL055C, strain LGE1, hits give low values 0.99
